Screening data as filed in PubChem.
The full list was thinned out, with hits kept by preference.
Artemis inh: Artemis endonuclease inhibitors, primary screen, biochemical, fluorescence intensity, FAM/BHQ-1 hairpin substrate; Protein artemis (Homo sapiens), Q96SD1; recombinant Artemis, quenched FAM hairpin cleavage fluorescence; inhibition, % at 10 µM; actives 0.78% (n = 30,000);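 active = at 10 µM dose, at least 30% inhibition, measured as corrected fluorescence normalized to stimulator and neutral control wells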
Target sequence (Q96SD1 whole entry, looked up): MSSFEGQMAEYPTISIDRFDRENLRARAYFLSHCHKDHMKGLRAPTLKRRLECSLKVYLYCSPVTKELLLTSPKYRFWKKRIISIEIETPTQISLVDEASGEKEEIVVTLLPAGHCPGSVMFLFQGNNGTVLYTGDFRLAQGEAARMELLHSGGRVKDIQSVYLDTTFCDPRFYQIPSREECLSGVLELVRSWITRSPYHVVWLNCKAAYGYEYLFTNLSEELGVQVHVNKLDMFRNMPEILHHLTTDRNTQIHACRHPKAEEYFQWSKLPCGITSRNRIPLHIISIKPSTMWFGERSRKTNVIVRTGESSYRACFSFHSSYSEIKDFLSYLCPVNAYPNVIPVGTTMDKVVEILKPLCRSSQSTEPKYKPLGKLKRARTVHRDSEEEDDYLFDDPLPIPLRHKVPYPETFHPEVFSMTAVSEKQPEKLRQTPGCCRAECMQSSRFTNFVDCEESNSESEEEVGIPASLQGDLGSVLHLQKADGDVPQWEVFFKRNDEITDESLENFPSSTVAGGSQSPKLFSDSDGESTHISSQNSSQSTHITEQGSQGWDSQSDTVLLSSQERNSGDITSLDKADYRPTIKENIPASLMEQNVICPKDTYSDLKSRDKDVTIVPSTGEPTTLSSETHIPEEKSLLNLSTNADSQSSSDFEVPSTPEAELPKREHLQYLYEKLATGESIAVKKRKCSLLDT
An asterisk follows results filed as active.

Screening COc1ccccc1N1CCN(c2nnc(-c3ccc(F)cc3)c3ccccc23)CC1 returned Artemis inh 3.4.
Screening Cc1ccc(N2CC(C(=O)OCc3ccccc3)CC2=O)cc1 (stereo not drawn) returned Artemis inh -0.6.
For COc1cccc(-c2csc(NC(C)=O)n2)c1 the results were Artemis inh -4.9.
CCOc1ccc(OCCOCCn2ccnc2)cc1 was read as Artemis inh -9.4.
Screening COc1cccc(-c2cc(C(F)(F)F)n3nc(N)nc3n2)c1 returned Artemis inh -2.8.
`CC(C)NC(=O)c1sc2nc3c(c(-c4cccs4)c2c1N)CN(C)CC3` gave Artemis inh 8.9.
For CSc1nnc(-c2ccccc2N=Cc2c(C)[nH]n(-c3ccc4ccccc4c3)c2=O)c(=O)[nH]1 the results were Artemis inh 31.9*.
For Cc1nnc(-c2ccccc2)c(=O)n1/N=C/c1c(O)ccc2ccccc12 the results were Artemis inh 46.5*.
`COc1ccc(/C=N\NC(=O)COc2ccc(C(C)(C)C)cc2)cc1Cn1nc(C)cc1C` gave Artemis inh -3.6.
Screening CSc1nc2ccc(S(=O)(=O)NC3CCCCC3)cc2s1 returned Artemis inh 1.4.
For CCOc1cccc(-c2nn3c(-c4cc(C)[nH]n4)nnc3s2)c1 the results were Artemis inh 5.7.
C(/C=C/c1ccco1)=N/N1CCN(c2ccccc2)CC1 was read as Artemis inh -0.1.
Screening O=C(COc1ccccc1)N1CCN(C(=O)Cc2ccccc2)CC1 returned Artemis inh -1.5.
O=C(Nc1nc(N2C(=O)c3ccccc3C2=O)n(-c2ccccc2)n1)c1ccc(Cl)cc1 was read as Artemis inh 7.0.
Cc1cccc(NC(=O)Cn2c(=O)oc3ccccc32)c1 was read as Artemis inh -7.8.
Screening N#Cc1c(N2CCCC2)nc(N)c2c(N)nc(N3CCCC3)cc12 returned Artemis inh 67.1*.
`COc1cc(NCCCC(C)N)c2ncccc2c1` (stereo not drawn) gave Artemis inh 55.3*.
O=C1CCCN1CC(CN1CCOCC1)Sc1nc2ccccc2c(=O)n1-c1ccccc1 (stereo not drawn) was read as Artemis inh 33.2*.
For Clc1ccc(-c2nnc3sc(-c4ccc(Br)o4)nn23)cc1 the results were Artemis inh -64.4.
For N#Cc1nc(-c2ccc(OCc3ccccc3)cc2)oc1NCc1ccco1 the results were Artemis inh -5.5.
For Cc1ccc(C)c(NC(=O)CCc2ccc(S(=O)(=O)NC3CCCCC3)cc2)c1 the results were Artemis inh 2.2.
`C(=N\N1CCN(C2c3ccccc3-c3ccccc32)CC1)/c1cccnc1` gave Artemis inh 8.5.
For CC1=NN(c2cccc(C(=O)O)c2)C(=O)/C1=C\C=C\c1ccco1 the results were Artemis inh 30.9*.
For Oc1c(C(Nc2ccccn2)c2ccccn2)ccc2cccnc12 (stereo not drawn) the results were Artemis inh 38.3*.
For O=C1NCCCC2c3c(cc(Br)c(O)c3Br)OC12N1CCCCC1 (stereo not drawn) the results were Artemis inh 2.1.
For O=[N+]([O-])c1cccc(-c2ccc(/C=N/NC(=S)Nc3ccccc3)o2)c1 the results were Artemis inh 16.2.
`O=C(O)CCCN=CC1=C(O)C(C(=O)c2ccccc2)CCC1=O` (stereo not drawn) gave Artemis inh 3.4.
For Cc1onc(-c2c(F)cccc2Cl)c1C(=O)NC1CCSC1=O (stereo not drawn) the results were Artemis inh 3.5.
For CCOC(=O)C1=NNC(C(=O)c2ccc(OC)cc2)C1c1ccccc1 (stereo not drawn) the results were Artemis inh 4.0.
COc1cccc(-c2nnc(SCC(=O)OC(C)C)n2Cc2ccco2)c1 was read as Artemis inh -3.7.
Screening COc1ccc(OC)c(Nc2nc(N)nc(-c3cc4ccccc4o3)n2)c1 returned Artemis inh 0.9.
Screening CCN1C(=O)/C(=C2/C=Cc3ccccc3N2C)OC1=S returned Artemis inh 4.9.
`CCCCOc1cccc(C(=O)NNC(=S)NC2CCCCC2)c1` gave Artemis inh -2.1.
`Cc1cc(NC(c2ccc(Cl)cc2)c2ccc3cccnc3c2O)no1` (stereo not drawn) gave Artemis inh 10.2.
O=C(NC1CCCCCCC1)c1ccccc1O was read as Artemis inh -0.1.
Screening Oc1ccc2ccccc2c1C=NC12CN3CCN(CN(C3)C1)C2 returned Artemis inh 40.9*.
`CNc1oc(-c2ccc(OCc3ccccc3)cc2)nc1C#N` gave Artemis inh 1.9.
`O=C(CCc1ccccc1)NC(NC(=S)Nc1ccc(Cl)cc1)C(Cl)(Cl)Cl` (stereo not drawn) gave Artemis inh 5.6.
`CCN(CC)C(=O)C(=O)N/N=C/c1ccc(Br)cc1` gave Artemis inh -0.7.
`Cc1ccc(NC(=O)CN2C(=O)S/C(=C\c3cccn3-c3cccc(C(=O)O)c3)C2=O)c(C)c1` gave Artemis inh 32.0*.
CCc1nc2ccccc2c(C(=O)OCc2nnc(-c3ccccc3)o2)c1C was read as Artemis inh 11.6.
Screening CCCc1cc(C(=O)N/N=C/c2ccc(C)o2)c2ccccc2n1 returned Artemis inh -3.5.
For COC(=O)c1ccc(C2/C(=C(/O)c3ccc(OC)cc3)C(=O)C(=O)N2c2cc(C)on2)cc1 (stereo not drawn) the results were Artemis inh 18.8.
Screening O=c1c2ccccc2nc(N/N=C/c2c(O)ccc3ccccc23)n1O returned Artemis inh 61.0*.
O=C(Nc1ccccc1-c1nnn(CC(=O)N2CCCc3ccccc32)n1)c1ccc(Cl)cc1 was read as Artemis inh 16.2.
O=C(c1ccc(C#CC2(O)CCCCC2)cc1)N1CCN(C(c2ccccc2)c2ccccc2)CC1 was read as Artemis inh 11.6.
CN(C)c1ccc(/C=C/C=C2/SC(=S)N(c3ccccc3)C2=O)cc1 was read as Artemis inh 8.9.
COc1ccc(-c2nn(-c3ccccc3)cc2C(=O)Nc2nccs2)cc1 was read as Artemis inh 47.3*.
`CCOc1cc(/C=N/n2cnnc2)ccc1OC(=O)c1cccc([N+](=O)[O-])c1` gave Artemis inh -0.9.
Screening COc1ccc(NC(=O)COC(=O)c2c3c(nc4ccccc24)CCCC3)cc1Cl returned Artemis inh 3.4.
For Cc1sc(NC(=O)C2CCCCC2C(=O)O)c(C(N)=O)c1-c1ccc(C(C)(C)C)cc1 (stereo not drawn) the results were Artemis inh 40.1*.
Screening CCOC(=O)c1nn(-c2ccccc2F)c(C)c1C(C)=O returned Artemis inh -1.5.
Screening Clc1ccc(-c2cn3nc4c(nc3n2)CCCC4)cc1 returned Artemis inh 37.1*.
`CC1(C)Cc2cccc(OCC(=O)Nc3cccnc3Cl)c2O1` gave Artemis inh 4.5.
`Cc1nnc(C)n1/N=C/c1cccn1C` gave Artemis inh 1.8.
For Cc1ccc(C2C(C#N)=C(N)Oc3n[nH]c(-c4cccs4)c32)cc1 (stereo not drawn) the results were Artemis inh 0.7.
`N#Cc1c(-c2ccccc2)nc2n(-c3ccccc3)nc(C(=O)Nc3ccccc3)n2c1=O` gave Artemis inh 10.1.
For CC(=O)NC1(c2ccccc2)CCN(c2nc(C)cc(C)n2)CC1 the results were Artemis inh 0.5.
`COc1cccc(/C=N/Nc2nn3cnnc3c3ccccc23)c1O` gave Artemis inh 35.0*.
Screening CC(=O)OC1COC(N2CCc3cc([N+](=O)[O-])ccc32)C(OC(C)=O)C1OC(C)=O (stereo not drawn) returned Artemis inh -5.0.
`O=C(Cc1ccccc1)NC(Nc1ccccc1)C(Cl)(Cl)Cl` (stereo not drawn) gave Artemis inh 31.1*.
